“And” between values parts separate entries of the source, which are not always exact repeats. Identical values can stand only once. Inconclusive results are not listed. Where a call stands in place of a potency, no number is given. More than one record can exist for a structure, and the calls need not agree. Values without a mark were called inactive. The source made the active and inactive calls. Calls come from the whole dose curve; as a rule, active = well fitted curve in the direction sought with a large enough effect; inconclusive = small, poorly fitted or top-dose-only effect, or another doubt; inactive = no such curve, though single readings can be large; an effect the other way counts as inactive or inconclusive.
Columns and labels:
Hek293T = experiment: Primary qHTS to identify gynecologic anti-cancer compounds using libraries of approved drugs and bioactive compounds (AID 1345084); conditions: Gynecologic cancer cell panel viability, ATPlite luminescence, 48 h, control line for the selectivity index; series mostly up to 57.5 µM; note: nearly all actives have a fitted effect of over 55% in size
Summary of the method: (§1)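 Five-concentration response, 48 h; readout is ATP-driven luciferase luminescence.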

JEG-3 = experiment: as above; conditions: Gynecologic cancer cell panel viability, ATPlite luminescence, 48 h; series mostly up to 57.5 µM
Summary of the method: as §1

PA-1 = experiment: as above; conditions: Gynecologic cancer cell panel viability, ATPlite luminescence, 48 h; series mostly up to 57.5 µM
Summary of the method: as §1

SKOV3 = experiment: as above; conditions: Gynecologic cancer cell panel viability, ATPlite luminescence, 48 h; series mostly up to 57.5 µM
Summary of the method: as §1

Tov-21-G = experiment: as above; conditions: Gynecologic cancer cell panel viability, ATPlite luminescence, 48 h; series mostly up to 57.5 µM
Summary of the method: as §1

Tov112D = experiment: as above; conditions: Gynecologic cancer cell panel viability, ATPlite luminescence, 48 h; series mostly up to 57.5 µM
Summary of the method: as §1

OV90 = experiment: as above; conditions: Gynecologic cancer cell panel viability, ATPlite luminescence, 48 h; series mostly up to 57.5 µM
Summary of the method: as §1

astro = experiment: Drug repurposing screens with cells derived from glioblastoma tumor samples (AID 1345199); conditions: viability, ATP luminescence, 48 h; series mostly up to 45.9 µM; note: nearly all actives have a fitted effect of over 40% in size
Summary of the method: (§2)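 Primary testing used CD133+ neurospheres from four GBM patients, seven concentrations, 48 h exposure and ATP-based viability; confirmation added three slower-growing patient lines.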

[1] = as above; conditions: GBM patient neurospheres viability, ATP luminescence, 48 h
Summary of the method: as §2

[2] = at 45.9 µM (top of the series), tumour line B
[3] = at 45.9 µM (top of the series), tumour line D
[4] = at 46.1 µM (top of the series), tumour line C
[5] = at 46 µM (top of the series), tumour line A
[6] = at 20 µM (top of the series), tumour line C
[7] = at 21.2 µM (top of the series), tumour line B
[8] = at 21.2 µM (top of the series), tumour line D
Potency is the fitted concentration of half-maximal effect.

CCN(CC)CCOc1ccccc1C(=O)CCc1ccccc1
Potency (Hek293T): inactive
Potency (JEG-3): inactive
Potency (PA-1): inactive
Potency (SKOV3): inactive
Potency (Tov-21-G): inactive
Potency (Tov112D): inactive

C[C@@]12C(=O)OC(=O)[C@]1(C)C1CCC2O1
Potency (Hek293T): 10 µM (active)
Potency (JEG-3): 11.2 µM (active)
Potency (OV90): 3.16 µM (active)
Potency (SKOV3): 8.91 µM (active)
Potency (Tov-21-G): 8.91 µM (active)
Potency (Tov112D): 14.1 µM (active)
Potency (astro): 631 nM (active)

C#C[C@]1(O)CC[C@H]2[C@@H]3CCC4=CC(=O)CC[C@@H]4[C@H]3CC[C@@]21CC
Potency (Hek293T): inactive
Potency (JEG-3): inactive
Potency (OV90): inactive
Potency (SKOV3): inactive
Potency (Tov-21-G): inactive
Potency (Tov112D): inactive
activity, negative = cell killing [1, 2]: -8.91%
activity, negative = cell killing [1, 3]: -3.36%
activity, negative = cell killing [1, 4]: 6%
Potency (astro): inactive

CN1CCN(C2=Nc3cc(F)ccc3Cc3ccccc32)CC1
Potency (Hek293T): inactive
Potency (JEG-3): inactive
Potency (PA-1): inactive
Potency (SKOV3): inactive
Potency (Tov-21-G): inactive
Potency (Tov112D): inactive
Potency (astro): inactive

CC1(COc2ccc(CC3SC(=O)NC3=O)cc2)CCCCC1 (stereo unspecified)
Potency (Hek293T): inactive
Potency (JEG-3): inactive
Potency (PA-1): inactive
Potency (SKOV3): inactive
Potency (Tov-21-G): inactive
Potency (Tov112D): inactive

CC(=O)OC[C@H]1O[C@@H](n2ncc(=O)[nH]c2=O)[C@H](OC(C)=O)[C@@H]1OC(C)=O
Potency (Hek293T): inactive
Potency (JEG-3): inactive
Potency (OV90): inactive
Potency (SKOV3): inactive
Potency (Tov112D): inactive
activity, negative = cell killing [1, 3]: -20.8%
activity, negative = cell killing [1, 5]: -30.4%

NS(=O)(=O)c1ccc(Cl)c(S(N)(=O)=O)c1
Potency (Hek293T): inactive
Potency (JEG-3): inactive
Potency (PA-1): inactive
Potency (SKOV3): inactive
Potency (Tov-21-G): inactive
Potency (Tov112D): inactive
activity, negative = cell killing [1, 2]: -6.27%
activity, negative = cell killing [1, 3]: -11.1%
activity, negative = cell killing [1, 5]: -23.6%
activity, negative = cell killing [1, 4]: 27.6%
Potency (astro): inactive

O=C1OC(CN2CCOCC2)CN1/N=C/c1ccc([N+](=O)[O-])o1 (stereo unspecified)
Potency (Hek293T): inactive
Potency (JEG-3): inactive
Potency (PA-1): inactive
Potency (SKOV3): inactive
Potency (Tov-21-G): inactive
Potency (Tov112D): inactive
activity, negative = cell killing [1, 6]: -25.2%
activity, negative = cell killing [1, 7]: 2.66%
activity, negative = cell killing [1, 8]: -3.22%
Potency (astro): inactive

O=C(NCCc1c[nH]c2ccccc12)c1cccnc1
Potency (Hek293T): inactive
Potency (JEG-3): inactive
Potency (PA-1): inactive
Potency (SKOV3): inactive
Potency (Tov-21-G): inactive
Potency (Tov112D): inactive
activity, negative = cell killing [1, 2]: -17.4%
Potency (astro): inactive

CCN(CC)CCOC(=O)C1(c2ccccc2)CCCC1
Potency (Hek293T): inactive
Potency (JEG-3): inactive
Potency (PA-1): inactive
Potency (SKOV3): inactive
Potency (Tov-21-G): inactive
Potency (Tov112D): inactive
activity, negative = cell killing [1, 2]: -21.1%
activity, negative = cell killing [1, 3]: -19.5%
activity, negative = cell killing [1, 4]: -29.4%
Potency (astro): inactive

Nc1nc(N)c(-c2ccccc2)s1
Potency (Hek293T): inactive
Potency (JEG-3): inactive
Potency (OV90): inactive
Potency (SKOV3): inactive
Potency (Tov-21-G): inactive
Potency (Tov112D): inactive
activity, negative = cell killing [1, 2]: -11%
activity, negative = cell killing [1, 3]: 8.98%
activity, negative = cell killing [1, 5]: -29.6%
activity, negative = cell killing [1, 4]: -25.4%
Potency (astro): inactive

CC(C)(Cc1c[nH]c2ccccc12)NCC(O)COc1ccccc1C#N (stereo unspecified)
Potency (Hek293T): inactive
Potency (JEG-3): inactive
Potency (PA-1): inactive
Potency (Tov-21-G): inactive
Potency (Tov112D): inactive

CN1CCC(OC(c2ccccc2)c2ccccc2)CC1
Potency (Hek293T): inactive
Potency (JEG-3): inactive
Potency (PA-1): inactive
Potency (SKOV3): inactive
Potency (Tov-21-G): inactive
Potency (Tov112D): inactive
activity, negative = cell killing [1, 6]: 1.79%
activity, negative = cell killing [1, 7]: -9.68%
Potency ([1]; tumour line A): 7.08 µM (active)
Potency (astro): inactive

O=C1C(O)=C(O)C(=O)C(O)=C1O
Potency (Hek293T): inactive
Potency (JEG-3): inactive
Potency (OV90): inactive
Potency (SKOV3): inactive
Potency (Tov-21-G): inactive
activity, negative = cell killing [1, 2]: -1.83%
activity, negative = cell killing [1, 3]: -8.56%
activity, negative = cell killing [1, 5]: -7.89%
activity, negative = cell killing [1, 4]: 12.8%
Potency (astro): inactive

O=C(Oc1cccc2cccnc12)c1ccccc1
Potency (Hek293T): inactive
Potency (JEG-3): inactive
Potency (OV90): inactive
Potency (Tov-21-G): inactive
Potency (Tov112D): inactive
activity, negative = cell killing [1, 2]: -24.1%
activity, negative = cell killing [1, 3]: -26.2%
activity, negative = cell killing [1, 4]: -9.14%
Potency (astro): inactive

CCc1nn(CCCN2CCN(c3cccc(Cl)c3)CC2)c(=O)n1CCOc1ccccc1
Potency (Hek293T): inactive
Potency (JEG-3): inactive
Potency (SKOV3): inactive
Potency (Tov-21-G): inactive
Potency (Tov112D): inactive
activity, negative = cell killing [1, 2]: -29%
activity, negative = cell killing [1, 4]: -17.6%
Potency ([1]; tumour line A): 7.94 µM (active) and 10 µM (active)
Potency ([1]; tumour line D): 15.8 µM (active) and 11.2 µM (active)
Potency (astro): 35.5 µM (active) and 25.1 µM (active)

CCOC(=O)c1c(N)sc2c1CCN(Cc1ccccc1)C2
Potency (Hek293T): inactive
Potency (JEG-3): inactive
Potency (SKOV3): inactive
Potency (Tov-21-G): inactive
Potency (Tov112D): inactive
activity, negative = cell killing [1, 4]: -15.7%
Potency ([1]; tumour line A): 11.2 µM (active)
Potency (astro): inactive

CC(O)Cn1cnc2c1c(=O)n(C)c(=O)n2C (stereo unspecified)
Potency (Hek293T): inactive
Potency (JEG-3): inactive
Potency (OV90): inactive
Potency (SKOV3): inactive
Potency (Tov-21-G): inactive
Potency (Tov112D): inactive
activity, negative = cell killing [1, 6]: 7.77%
activity, negative = cell killing [1, 7]: -9.45%
activity, negative = cell killing [1, 8]: -12.1%
activity, negative = cell killing ([1]; at 21.3 µM (top of the series), tumour line A): -14.4%
Potency (astro): inactive

Source: PubChem BioAssay (NCATS)
